Data: PubChem BioAssay AID485317 (Broad Institute, 2010)
The whole screen tested about 290,000 compounds, of which about 11,000 (3.8%) were called active. This is one part of a sample in which actives are shown more often than they occur. Unmarked numbers belong to inactive results.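 Rule for the calls: active = mean replicate inhibition above about 79%, with every replicate also reaching it (limit read from the data); inconclusive = only one of the two criteria met; inactive = mean below limit and not every replicate reaching it.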

molecular target: FAD-linked sulfhydryl oxidase ALR (Homo sapiens) (UniProt P55789); assay: inhibitors of human ALR sulfhydryl oxidase, primary screen, biochemical, H2O2 detection, HRP-luminol luminescence, single point (AID 485317); conditions: purified ALR, DTT oxidation, active compounds read high, concentration not given here
Sequence (P55789 whole entry, looked up): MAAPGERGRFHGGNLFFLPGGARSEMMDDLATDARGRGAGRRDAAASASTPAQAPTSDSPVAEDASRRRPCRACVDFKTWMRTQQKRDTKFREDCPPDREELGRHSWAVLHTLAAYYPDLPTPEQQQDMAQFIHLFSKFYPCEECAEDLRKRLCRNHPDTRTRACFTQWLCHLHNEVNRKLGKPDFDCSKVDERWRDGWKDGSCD

Structure (SMILES) | inhibition
Cc1ccc2nc(SCC(=O)NC3CCCC3)[nH]c2c1 | 18.7%
O=C(OCC1OC(Oc2ccc(O)cc2)C(O)C(O)C1O)c1ccccc1 (stereo not given) | 23.2%
CCn1c(Cc2ccccc2)nnc1SCC(=O)Nc1ccccc1 | -28.7%
Cc1ccc(NC(=O)CCNC(=O)c2ccc([N+](=O)[O-])cc2)cc1S(=O)(=O)N1CCOCC1 | -6.28%
COc1ccc(-c2cc(-c3ccc(N)cc3)nc(N)c2C#N)cc1OC | 98.9% (active)
Cc1ccc(Cl)c(OCC(=O)N(C)CC(=O)Nc2ccc(N3CCOCC3)cc2)c1 | 52.9%
Oc1ccc(/C=N/N(Cc2ccccc2)c2ccccc2)cc1 | 99.2% (active)
COc1ccc(-n2cc(CNC3CCOCC3)c(-c3cccc(F)c3)n2)cc1 | -7%
Cc1nnc(SCC2=C(C(=O)O)N3C(=O)C(NC(=O)Cn4nc(C)c(Cl)c4C)C3SC2)s1 (stereo not given) | -10.4%
C=CCn1c(SCC(=O)NC(=O)Cc2ccccc2)nc2ccccc2c1=O | -2.51%
COc1ccc(-c2cn[nH]c2-c2ccc(OC)cc2)cc1 | 0.7%
COc1ccc(-c2nn(-c3ccccc3)cc2/C=C\C(=O)Nc2ccc(C(=O)O)cc2)cc1 | -2.34%
COc1ccccc1-n1c(SCC(=O)Nc2cccc(C(=O)O)c2)nnc1-c1ccccc1O | 3.17%
NC(=O)c1ccsc1NC(=O)COC(=O)Cc1n[nH]c(=O)c2ccccc12 | -7.95%
Cc1nc2ccc(C(=O)O)cc2[nH]1 | -25.4%
COc1ccc(CNC(=O)C2CCCC2)cc1 | -0.518%
COc1ccc(N2CCN(C(=O)CCNC(=O)c3ccc(Br)cc3)CC2)cc1 | -0.657%
Cc1ccc(Sc2cc(C(=O)c3ccccc3C(=O)O)ccc2[N+](=O)[O-])cc1 | 97.5% (active)
COc1cc(OC)cc(C(=O)NCC(=O)N2CCCCCCC2)c1 | -4.06%
CC(OC(=O)c1ccc([N+](=O)[O-])cc1)C(=O)NCC1CCCCC1 (stereo not given) | -1.04%
CC1CC(=S)Nc2ccccc2N1Cc1ccccc1 (stereo not given) | 99% (active)
Cc1oc2nc(SCC(=O)NCc3cccnc3)nc(N)c2c1C | -4.94%
COc1ccc(/C=C/C(=O)c2ccc(OC)cc2O)cc1 | -17.6%
NCCCCCC(=O)N/N=C/c1ccc2nccnc2c1 | 0.997%
CCCN(CC1CC1)C(=O)COC(=O)c1ccc(C)cc1O | 5.02%
